Results published in PubChem BioAssay AID651640 (Broad Institute, 2012).
About 6,000 (1.7%) of roughly 350,000 compounds were called active. About 5% were inconclusive and are not listed. Rule as the data show it: active = CPE inhibition above about 20% (passing the limit was not always enough); inconclusive = no clear call, values can overlap the other calls; tested in BHK-21 cells. The sample as a whole holds a higher share of actives than the screen did.

assay: protection of cells from dengue 2 killing – plate reader, single concentration, primary screen (AID 651640); conditions: DENV2-infected cells, cytopathic effect rescue, at 9.99 µM, stronger effect = higher value;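 also: 0% = median of neutral control wells and 100% = median of positive control wells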

SMILES	CPE inhibition
CN1c2ccc(Br)cc2[C@H]2[C@H](CCN2S(=O)(=O)c2ccc(F)cc2)[C@@H]1CO	0.0605% (inactive)
CC(C)NC(=O)N(C)C[C@@H]1OCCCC[C@@H](C)Oc2ccc(NC(=O)c3ccccc3)cc2C(=O)N([C@@H](C)CO)C[C@H]1C	3.29% (inactive)
C[C@H]1CN([C@@H](C)CO)C(=O)c2cccc(NS(=O)(=O)c3ccc(F)cc3)c2O[C@@H]1CN(C)Cc1ccncc1	0.612% (inactive)
O=S(=O)(c1ccccc1)N1CCCCN2[C@@H](CO)[C@H](c3ccc(C#Cc4cccnc4)cc3)[C@@H]2C1	17.6% (inactive)
CO[C@H]1CN(C)C(=O)c2ccc(NC(C)=O)cc2OC[C@H](C)N(CC2CC2)C[C@@H]1C	-14.7% (inactive)
CC1C(=O)N(Cc2cn(Cc3ccco3)nn2)CCS(=O)(=O)N1Cc1ccc(-c2cccc(CO)c2)cc1 (stereo unspecified)	-5.64% (inactive)
C[C@@H]1CN([C@@H](C)CO)C(=O)c2cccc(NS(=O)(=O)c3ccc(F)cc3)c2O[C@@H]1CN(C)Cc1ccc(C(=O)O)cc1	49.4% (active)
C[C@H]1CN([C@@H](C)CO)C(=O)c2cccc(NC(=O)C3CCCCC3)c2O[C@H]1CN(C)C(=O)NC1CCCCC1	1.03% (inactive)
CN(Cc1ccccc1F)C[C@H]1[C@@H](c2ccccc2)[C@@H](CO)N1S(C)(=O)=O	-1.35% (inactive)
CCCCNc1c(-c2cccc(Sc3ccc(OC)cc3)c2)nc2ccccn12	-17.2% (inactive)
COc1cccc(NC(=O)CN(C)C(=O)Cc2ccc(Cl)cc2Cl)c1	-4.12% (inactive)
COC(=O)[C@]12CCCCC=C1N(Cc1ccc3c(c1)OCO3)C(=O)[C@H](CC(=O)N1CCOCC1)C2	8.62% (inactive)
O=S(=O)(Cc1ccccc1)N1CCCCN2[C@@H](CO)[C@H](c3ccc(-c4ccccc4)cc3)[C@@H]2C1	59% (active)
C[C@H](CO)N1C[C@H](C)[C@H](CN(C)Cc2ccc(C(=O)O)cc2)Oc2ccc(NS(=O)(=O)c3cn(C)cn3)cc2CC1=O	-5.77% (inactive)
CCCC#Cc1cnc2c(c1)C(=O)N([C@H](C)CO)C[C@@H](C)[C@@H](CN(C)C(=O)Nc1ccccc1F)O2	-4.21% (inactive)
CCS(=O)(=O)N1CCCCN2[C@@H](CO)[C@@H](c3ccc(-c4ccccc4)cc3)[C@@H]2C1	12.3% (inactive)
CCOc1ccc(Oc2nc(C)cc(OC)n2)nn1	71.4% (active)
